Values joined by “and” are separate entries in the source; they are usually repeats but may differ in a detail not shown here. Equal entries are not always repeated. Inconclusive results are not listed. Values without a mark were called inactive. Active and inactive are the calls of the source. Calls follow the shape of the dose curve; as a rule, active = well fitted curve in the direction sought with a large enough effect in the repeat runs; inconclusive = weak or mixed curves; inactive = no such curve, though single readings can be large; an effect the other way counts as inactive or inconclusive.
% is scaled to controls: 0 for no effect and ±100 for the full control effect; potency is read from the fitted curve at half-maximal effect.
Also: nearly all actives have a fitted effect of over 55% in size.

For the first test, the target named is Cytochrome P450 2D6 (Homo sapiens) (UniProt P10635). As to the kind of experiment: Cytochrome P450 family 2 subfamily D member 6 (CYP2D6) small molecule antagonists: luciferase biochemical (cell-free) qHTS assay (AID 1645840). To be noted: P450-Glo CYP2D6 enzyme, luciferin luminescence, 1 h; series mostly up to 57.4 µM; activity change, negative = inhibition: at the top concentration. A digest of the protocol: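 P450-Glo luminescent screen: recombinant CYP2D6 enzyme–proluciferin substrate mix preincubated with compound 10 min at room temperature, then NADPH regeneration added for 1 h at room temperature. Detection reagent added for 20 min; luciferin light read as relative luminescence units.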
Chain of Cytochrome P450 2D6 (Homo sapiens) (P10635 whole entry, looked up): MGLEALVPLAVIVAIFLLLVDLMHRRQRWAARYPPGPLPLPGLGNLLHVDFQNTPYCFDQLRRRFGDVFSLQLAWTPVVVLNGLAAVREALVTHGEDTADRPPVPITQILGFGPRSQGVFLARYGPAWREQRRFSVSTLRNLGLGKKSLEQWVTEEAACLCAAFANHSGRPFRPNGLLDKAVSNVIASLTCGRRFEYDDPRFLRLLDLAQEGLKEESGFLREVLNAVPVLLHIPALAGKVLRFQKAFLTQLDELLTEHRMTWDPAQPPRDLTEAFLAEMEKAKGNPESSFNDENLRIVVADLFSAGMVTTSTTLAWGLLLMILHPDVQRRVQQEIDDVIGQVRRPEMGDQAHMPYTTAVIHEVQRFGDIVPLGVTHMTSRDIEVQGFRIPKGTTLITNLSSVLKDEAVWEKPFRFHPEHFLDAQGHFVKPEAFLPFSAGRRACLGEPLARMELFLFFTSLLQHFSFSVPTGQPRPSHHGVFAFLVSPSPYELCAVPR
A general note: In qHTS, concentration-response curves come from the screen itself.
Consider `OCCCNc1cc(-c2ccnc(Nc3cccc(Cl)c3)n2)ccn1`, for which the Potency was 13.5 µM (active).
Regarding `COc1cc2c(Oc3ccc(-c4cnc(Nc5ccc(F)cc5)n(C)c4=O)cc3F)ccnc2cc1OCCCN1CCOCC1`, the “activity change, negative = inhibition” value was -16%.
As for `C#Cc1cccc(Nc2ncnc3cc(OC)c(OCCCCCCC(=O)NO)cc23)c1`, the Potency is 4.77 µM (active).
As to `Nc1nccc(Oc2ccc(NC(=O)c3c[nH]cc(-c4ccc(F)cc4)c3=O)cc2F)c1Cl`, the Potency was 3.38 µM (active).
Turning to `CCS(=O)(=O)c1cccc(-c2cc(C(=O)NC3CCN(C)CC3)c(C)c3[nH]c4ncc(C)cc4c23)c1`, the “activity change, negative = inhibition” value was 1.69%.
Take `Nc1ccccc1NC(=O)c1ccc(CNc2nccc(-c3cccnc3)n2)cc1`: the Potency is 4.77 µM (active).
Turning to `CCCCc1nc2cc(C=CC(=O)NO)ccc2n1CCN(CC)CC`, the Potency is 12 µM (active).
Still for that read-out and setting: with `CC(C)(C)c1cnc(CSc2cnc(NC(=O)C3CCNCC3)s2)o1` the figure was 25.1 µM (active); with `Nc1ncnc2c1c(-c1cccc(OCc3ccccc3)c1)cn2C1CC(CN2CCCC2)C1` (stereo unspecified), 12 µM (active); with `C[C@@H](Oc1cc(-c2cnn(C3CCNCC3)c2)cnc1N)c1c(Cl)ccc(F)c1Cl`, 21.3 µM (active) and 13.5 µM (active).
Regarding `CC(C)c1cnn2c(NCc3ccccc3)cc(N[C@@H](CO)[C@H](O)CO)nc12`, the “activity change, negative = inhibition” value is 0.484%.
As to `Cc1ccc(C(=O)Nc2cccc(C(F)(F)F)c2)cc1-c1ccc2nc(NCCN3CCOCC3)ncc2c1`, the Potency was 12 µM (active).
In the case of `CC1(C)CC(=O)c2c(C(F)(F)F)nn(-c3ccc(C(N)=O)c(NC4CCC(OC(=O)CN)CC4)c3)c2C1` (stereo unspecified), the Potency is 15.1 µM (active).
Turning to `COc1c(OCCCN2CCOCC2)ccc2c3n(c(=NC(=O)c4cnc(N)nc4)nc12)CCN3`, the “activity change, negative = inhibition” value was 5.04%.
Consider `Cc1cc(Nc2cc(CN3CCOCC3)c3nc(C)c(Cc4ccc(Cl)cc4F)n3n2)n[nH]1`, for which the Potency is 23.9 µM (active).
As for `CN(C)Cc1c(C(=O)NCCOc2ccc(C(=O)NO)cc2)oc2ccccc12`, the Potency was 1.69 µM (active).
In the case of `Cn1cncc1[C@@](N)(c1ccc(Cl)cc1)c1ccc2c(c1)c(-c1cccc(Cl)c1)cc(=O)n2C`, the Potency is 16.9 µM (active).
In the case of `c1ccc2c(CCNc3ccc(Nc4ccncc4)cc3)c[nH]c2c1`, the Potency is 0.477 µM (active).
For the molecule `CC(C)c1noc(N2CCC(COc3ccc(-c4ccc(S(C)(=O)=O)cc4)nc3)CC2)n1`, the “activity change, negative = inhibition” value is 6.83%.
Regarding `O=C(Nc1nc2cccc(-c3ccc(CN4CCS(=O)(=O)CC4)cc3)n2n1)C1CC1`, the “activity change, negative = inhibition” value is 8.63%.
As to `Cc1cc(Nc2nc(N[C@@H](C)c3ccc(F)cc3)c(C#N)cc2F)n[nH]1`, the Potency was 26.8 µM (active).
Turning to `O=C(O)Cn1nnc(-c2cc(N3CCC(Oc4cc(F)ccc4Br)CC3)no2)n1`, the “activity change, negative = inhibition” value was -3.76%.
On the same count and under the same terms, with `COc1ccc2c(OCc3nnc4ccc(-c5ccccc5)nn34)ccnc2c1` the figure was 10.4%; with `COc1c(N2C[C@@H]3CCCN[C@H]3C2)c(F)cc2c(=O)c(C(=O)O)cn(C3CC3)c12`, 12.6%.
As for `CN1CCN(Cc2ccc(NC(=O)Nc3ccc(Oc4cc(NC(=O)C5CC5)ncn4)cc3)cc2C(F)(F)F)CC1`, the Potency was 8.49 µM (active).
As for `CNC(=O)c1nn(C)c2c1C(C)(C)Cc1cnc(Nc3ccc(N4CCN(C)CC4)cc3)nc1-2`, the “activity change, negative = inhibition” value is 0.85%.
For the molecule `COc1cc(Nc2ncc(F)c(Nc3ccc4c(n3)N(COP(=O)(O)O)C(=O)C(C)(C)O4)n2)cc(OC)c1OC`, the “activity change, negative = inhibition” value is 2.47%.
Turning to `COc1ccc(C(=O)CC2(O)C(=O)Nc3c(Cl)ccc(Cl)c32)cc1` (stereo unspecified), the “activity change, negative = inhibition” value was -11%.
For the molecule `CC(C)c1nn(-c2c(Cl)cccc2Cl)c2nc(Cc3ccc(OCCO)cc3)[nH]c(=O)c12`, the “activity change, negative = inhibition” value is -0.513%.

The next test deals with Cytochrome P450 2C9 (Homo sapiens) (UniProt P11712). Kind of test: Cytochrome P450 family 2 subfamily C member 9 (CYP2C9) small molecule antagonists: luciferase biochemical (cell-free) qHTS assay (AID 1645842). The following applies: P450-Glo CYP2C9 enzyme assay, luciferin luminescence; series mostly up to 57.4 µM; activity change, negative = inhibition: at the top concentration. Summed up: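 Luminescence, after 20 min with luciferin detection reagent, reflected CYP2C9 turnover during a 1 h NADPH-driven reaction at 37C. Enzyme-substrate mix contained 0.4% bovine serum albumin and was preincubated with compound 10 min at room temperature.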
Chain of Cytochrome P450 2C9 (Homo sapiens) (P11712 whole entry, looked up): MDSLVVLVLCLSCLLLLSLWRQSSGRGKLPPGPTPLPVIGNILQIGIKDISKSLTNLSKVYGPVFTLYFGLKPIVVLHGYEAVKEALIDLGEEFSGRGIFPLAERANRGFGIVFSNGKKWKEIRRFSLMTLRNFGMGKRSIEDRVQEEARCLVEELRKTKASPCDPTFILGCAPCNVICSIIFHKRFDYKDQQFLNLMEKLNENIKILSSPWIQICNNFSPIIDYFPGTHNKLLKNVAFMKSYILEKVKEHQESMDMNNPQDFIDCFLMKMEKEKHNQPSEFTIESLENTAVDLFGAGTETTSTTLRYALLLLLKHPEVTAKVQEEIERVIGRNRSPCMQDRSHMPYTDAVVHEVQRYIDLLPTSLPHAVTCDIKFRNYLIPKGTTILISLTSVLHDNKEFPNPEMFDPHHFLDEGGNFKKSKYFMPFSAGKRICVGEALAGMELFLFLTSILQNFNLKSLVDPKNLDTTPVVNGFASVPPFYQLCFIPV
On to `OCCCNc1cc(-c2ccnc(Nc3cccc(Cl)c3)n2)ccn1`, for which the Potency is 10.7 µM (active).
Turning to `COc1cc2c(Oc3ccc(-c4cnc(Nc5ccc(F)cc5)n(C)c4=O)cc3F)ccnc2cc1OCCCN1CCOCC1`, the “activity change, negative = inhibition” value is -0.518%.
Consider `C#Cc1cccc(Nc2ncnc3cc(OC)c(OCCCCCCC(=O)NO)cc23)c1`, for which the Potency was 10.7 µM (active).
For the molecule `Nc1nccc(Oc2ccc(NC(=O)c3c[nH]cc(-c4ccc(F)cc4)c3=O)cc2F)c1Cl`, the Potency was 8.49 µM (active).
On to `CCS(=O)(=O)c1cccc(-c2cc(C(=O)NC3CCN(C)CC3)c(C)c3[nH]c4ncc(C)cc4c23)c1`, for which the Potency was 4.77 µM (active).
As for `Nc1ccccc1NC(=O)c1ccc(CNc2nccc(-c3cccnc3)n2)cc1`, the Potency is 5.35 µM (active).
For the molecule `CC(C)(C)c1cnc(CSc2cnc(NC(=O)C3CCNCC3)s2)o1`, the Potency is 17.8 µM (active).
As to `Nc1ncnc2c1c(-c1cccc(OCc3ccccc3)c1)cn2C1CC(CN2CCCC2)C1` (stereo unspecified), the Potency was 16.9 µM (active).
On the same count and under the same terms, with `C[C@@H](Oc1cc(-c2cnn(C3CCNCC3)c2)cnc1N)c1c(Cl)ccc(F)c1Cl` the figure was 1.69 µM (active); with `CC(C)c1cnn2c(NCc3ccccc3)cc(N[C@@H](CO)[C@H](O)CO)nc12`, 3.79 µM (active).
The same measure, in the same setting: with `Cc1ccc(C(=O)Nc2cccc(C(F)(F)F)c2)cc1-c1ccc2nc(NCCN3CCOCC3)ncc2c1` the figure was 1.69 µM (active); with `CC1(C)CC(=O)c2c(C(F)(F)F)nn(-c3ccc(C(N)=O)c(NC4CCC(OC(=O)CN)CC4)c3)c2C1` (stereo unspecified), 2.68 µM (active).
`COc1c(OCCCN2CCOCC2)ccc2c3n(c(=NC(=O)c4cnc(N)nc4)nc12)CCN3`: the “activity change, negative = inhibition” value is -16.8%.
Take `Cc1cc(Nc2cc(CN3CCOCC3)c3nc(C)c(Cc4ccc(Cl)cc4F)n3n2)n[nH]1`: the Potency was 12 µM (active).
Take `CN(C)Cc1c(C(=O)NCCOc2ccc(C(=O)NO)cc2)oc2ccccc12`: the “activity change, negative = inhibition” value is -25.5%.
In the case of `Cn1cncc1[C@@](N)(c1ccc(Cl)cc1)c1ccc2c(c1)c(-c1cccc(Cl)c1)cc(=O)n2C`, the Potency is 0.169 µM (active).
As for `c1ccc2c(CCNc3ccc(Nc4ccncc4)cc3)c[nH]c2c1`, the Potency is 2.68 µM (active).
On to `O=C(Nc1nc2cccc(-c3ccc(CN4CCS(=O)(=O)CC4)cc3)n2n1)C1CC1`, for which the “activity change, negative = inhibition” value was -3.13%.
As to `Cc1cc(Nc2nc(N[C@@H](C)c3ccc(F)cc3)c(C#N)cc2F)n[nH]1`, the Potency is 1.9 µM (active).
Take `O=C(O)Cn1nnc(-c2cc(N3CCC(Oc4cc(F)ccc4Br)CC3)no2)n1`: the Potency was 13.5 µM (active).
As to `COc1ccc2c(OCc3nnc4ccc(-c5ccccc5)nn34)ccnc2c1`, the Potency is 0.756 µM (active).
In the case of `COc1c(N2C[C@@H]3CCCN[C@H]3C2)c(F)cc2c(=O)c(C(=O)O)cn(C3CC3)c12`, the “activity change, negative = inhibition” value was 0.504%.
As to `CN1CCN(Cc2ccc(NC(=O)Nc3ccc(Oc4cc(NC(=O)C5CC5)ncn4)cc3)cc2C(F)(F)F)CC1`, the Potency is 10.7 µM (active).
In the case of `CNC(=O)c1nn(C)c2c1C(C)(C)Cc1cnc(Nc3ccc(N4CCN(C)CC4)cc3)nc1-2`, the Potency is 21.3 µM (active).
For `COc1cc(Nc2ncc(F)c(Nc3ccc4c(n3)N(COP(=O)(O)O)C(=O)C(C)(C)O4)n2)cc(OC)c1OC`, the Potency is 10.7 µM (active).
Same read-out and setting: under `COc1ccc(C(=O)CC2(O)C(=O)Nc3c(Cl)ccc(Cl)c32)cc1` (stereo unspecified) stands 16.9 µM (active) and 15.1 µM (active); under `CC(C)c1nn(-c2c(Cl)cccc2Cl)c2nc(Cc3ccc(OCCO)cc3)[nH]c(=O)c12`, 5.35 µM (active).
